From PubChem BioAssay come the findings set out here.

SMILES strings stand for the structures. Active and inactive are the calls of the source.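 Rule for the calls: active = compounds killing one labelled cell type while sparing the other, by normalised counts and ratio limits, not self-fluorescent; inactive = the rest.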

This experiment in a line: EMT-state selective cytotoxicity in co-culture – imaging, PC-3E GFP, TEM4-18 mCherry, primary screen (AID 1345086).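 For all read-outs here: cells exposed to compound for 72 h before imaging.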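 For red/green cell ratio (normalised): normalised mesenchymal count divided by normalised epithelial count so high means epithelial killing.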 To be noted: PC-3E GFP / TEM4-18 mCherry co-culture, imaging cell counts, at 1 µM; for red/green cell ratio (normalised): actives lie on both sides, counts scaled to control wells, 1 = unselective.
Setting [1] is: measured here: epithelial PC-3E GFP cell survival.
Setting [2] is: measured here: mesenchymal TEM4-18 mCherry cell survival.

Take `CC(=O)N[C@@H]1[C@@H](OC(C)C(=O)O)[C@H](O)[C@@H](CO)O[C@H]1O` (stereo not given in full): the red/green cell ratio (normalised) is 0.95 (inactive). This compound also gave a normalised cell number under setting [1] of 1.06. Also, the normalised cell number under setting [2] turned out to be 1.

With `C[C@H](Oc1ccc(Oc2ccc3ncc(Cl)nc3c2)cc1)C(=O)O`, the red/green cell ratio (normalised) was 0.92 (inactive). Further, the normalised cell number under setting [1] was found to be 1.29. For the same compound, the normalised cell number under setting [2] is 1.18.

As for `CC(C)CC1C(=O)OC(C(C)C)C(=O)N(C)C(C(C)C)C(=O)OC(C(C)C)C(=O)N(C)C(C(C)C)C(=O)OC(C(C)C)C(=O)N1C` (stereo not given), the red/green cell ratio (normalised) is 0.99 (inactive). The compound also came in with a normalised cell number under setting [1] of 1.17. In addition, the normalised cell number under setting [2] was 1.15.

As for `CN(C(=O)OCc1ccccc1)C1C(O[C@@H]2OC(COS(=O)(=O)O)C(NC(=O)OCc3ccccc3)[C@H](OS(=O)(=O)O)[C@H]2OS(=O)(=O)O)OC2C[C@@H](NC(=O)OCc3ccccc3)[C@@H](OC3C(NC(=O)OCc4ccccc4)C[C@@H](NC(=O)OCc4ccccc4)[C@H](OS(=O)(=O)O)[C@H]3OS(=O)(=O)O)OC2C1OS(=O)(=O)O` (stereo not given in full), the red/green cell ratio (normalised) was 0.95 (inactive). For the same compound, the normalised cell number under setting [1] came to 1.05. The compound further gave a normalised cell number under setting [2] of 1.

In the case of `CO[C@H]1OC(COCc2ccccc2)C(O)[C@@H]2OC(=O)N[C@H]12` (stereo not given in full), the red/green cell ratio (normalised) is 1.08 (inactive). Under setting [1], this compound came in with a normalised cell number of 0.88. Under setting [2], the normalised cell number stood at 0.95.

For `O=c1c(O)c(-c2ccccc2)oc2cc(O)cc(O)c12`, the red/green cell ratio (normalised) was 0.9 (inactive). The compound also displayed a normalised cell number under setting [1] of 1.07. In addition, the normalised cell number under setting [2] is 0.96.

With `Cc1cc(O)c2c(c1)Cc1cccc(O)c1C2=O`, the red/green cell ratio (normalised) was 0.94 (inactive). Also, the normalised cell number under setting [1] came out at 1.28. Moreover, the normalised cell number under setting [2] was determined as 1.2.

For `COc1cc(O)c2c(c1)[C@@H](O)[C@@]13CO[C@@H](O)[C@@]1(O3)C2=O`, the red/green cell ratio (normalised) is 1.09 (inactive). Further, the normalised cell number under setting [1] was 1.01. Also, the normalised cell number under setting [2] is 1.1.

Consider `O=C(O)C1CC(C2CCCCN2)CN2CCCCC12` (stereo not given), for which the red/green cell ratio (normalised) was 1.06 (inactive). The compound also came in with a normalised cell number under setting [1] of 0.95. Further, the normalised cell number under setting [2] was determined as 1.

Regarding `CC1=CC2C(C(C)C)CCC(C)(O)C2CC1` (stereo not given), the red/green cell ratio (normalised) was 1.01 (inactive). Further, under setting [1], the normalised cell number turned out to be 1.1. Under setting [2], this compound had a normalised cell number of 1.11.

Turning to `CC1(C)C2CCC1(C)C(O)C2` (stereo not given), the red/green cell ratio (normalised) is 1.2 (inactive). Besides, the normalised cell number under setting [1] came to 0.75. In addition, the normalised cell number under setting [2] is 0.9.

For `CC(CCC(=O)O)[C@H]1CCC2C3C(C[C@H](O)[C@@]21C)[C@@]1(C)CC[C@@H](O)C[C@H]1C[C@H]3O` (stereo not given in full), the red/green cell ratio (normalised) is 0.97 (inactive). The same compound displayed a normalised cell number under setting [1] of 1.01. The compound further showed a normalised cell number under setting [2] of 0.98.

Take `Cc1c(O)c(O)cc2oc3cc(O)cc(O)c3c(=O)c12`: the red/green cell ratio (normalised) is 1.06 (inactive). The normalised cell number under setting [1] stood at 1.06. For the same compound, the normalised cell number under setting [2] amounted to 1.12.

Take `NC(=O)NCCCC(N)C(=O)O` (stereo not given): the red/green cell ratio (normalised) is 1.05 (inactive). Further, the normalised cell number under setting [1] is 1.03. The normalised cell number under setting [2] is 1.08.

As to `COc1cc(/C=C/C(=O)/C=C(O)/C=C/c2ccc(O)c(OC)c2)ccc1O`, the red/green cell ratio (normalised) was 1.04 (inactive). Further, the normalised cell number under setting [1] is 1.02. The normalised cell number under setting [2] is 1.06.

`COC(=O)[C@@H]1C(O)CC[C@H]2CN3CCc4c([nH]c5ccccc45)[C@@H]3C[C@@H]21` (stereo not given in full): the red/green cell ratio (normalised) was 1.2 (inactive). This compound also returned a normalised cell number under setting [1] of 0.88. Besides, the normalised cell number under setting [2] turned out to be 1.07.

`CC(C)(O)CC[C@@H](O)[C@](C)(O)C1CC[C@@]2(O)C3=CC(=O)C4C[C@@H](O)[C@@H](O)C[C@]4(C)C3CC[C@]12C` (stereo not given in full): the red/green cell ratio (normalised) was 0.93 (inactive). The same compound gave a normalised cell number under setting [1] of 0.94. The normalised cell number under setting [2] was found to be 0.88.

Consider `C=C1OC(=O)[C@]2([C@H](C)C=C[C@H](O)[C@@H]2O)[C@@H]1O`, for which the red/green cell ratio (normalised) is 0.98 (inactive). Also, the normalised cell number under setting [1] is 1. For the same compound, under setting [2], the normalised cell number worked out at 0.99.

As to `CC(=O)O[C@H]1CC[C@]2(C)C3CC[C@@]4(C)C(CC5O[C@@]6(CCC(C)CO6)[C@@H](C)C54)C3CC[C@@H]2C1` (stereo not given in full), the red/green cell ratio (normalised) is 1.09 (inactive). The compound further displayed a normalised cell number under setting [1] of 0.87. For the same compound, the normalised cell number under setting [2] came out at 0.95.

Take `CCC(CCC(C)[C@H]1CCC2C3CC=C4C[C@@H](O)CC[C@]4(C)C3CC[C@@]21C)C(C)C` (stereo not given in full): the red/green cell ratio (normalised) is 1.04 (inactive). Under setting [1], this compound came in with a normalised cell number of 1.04. This compound also returned a normalised cell number under setting [2] of 1.08.

In the case of `CC(=O)C(C)(C)[C@H]1OC2CC[C@@]3(C)[C@@](O)(CC[C@H]4Cc5c([nH]c6ccccc56)[C@@]43C)C2=CC1=O` (stereo not given in full), the red/green cell ratio (normalised) is 0.87 (inactive). For the same compound, the normalised cell number under setting [1] stood at 1.15. The compound also returned a normalised cell number under setting [2] of 1.

As to `COC(=O)C1O[C@H](O[Si](C)(C)C(C)(C)C)[C@@H](O)[C@@H](OC(=O)c2ccccc2)C1OC(=O)c1ccccc1` (stereo not given in full), the red/green cell ratio (normalised) was 0.98 (inactive). The compound further came in with a normalised cell number under setting [1] of 1.18. Besides, the normalised cell number under setting [2] amounted to 1.15.

Turning to `O=C(NCC1O[C@@H](OC2C(NC(=O)c3ccccc3)C[C@@H](NC(=O)c3ccccc3)[C@H](OC3OC(COS(=O)(=O)O)[C@@H](OS(=O)(=O)O)[C@H](NC(=O)c4ccccc4)[C@H]3OS(=O)(=O)O)[C@H]2OS(=O)(=O)O)[C@H](OS(=O)(=O)O)[C@@H](OS(=O)(=O)O)C1OS(=O)(=O)O)c1ccccc1` (stereo not given in full), the red/green cell ratio (normalised) is 1.21 (inactive). The compound also showed a normalised cell number under setting [1] of 0.96. Also, the normalised cell number under setting [2] worked out at 1.16.

Regarding `COc1cc2c(cc1OC)C1C(=O)c3c(O)cc4c(c3OC1CO2)C=CC(C)(C)O4` (stereo not given), the red/green cell ratio (normalised) was 0.7 (inactive). The same compound gave a normalised cell number under setting [1] of 0.94. For the same compound, the normalised cell number under setting [2] came to 0.66.

`O=C(Cc1ccccc1)NCC1O[C@@H](OC2C(NC(=O)Cc3ccccc3)C[C@@H](NC(=O)Cc3ccccc3)[C@H](OC3OC(COS(=O)(=O)O)[C@@H](OS(=O)(=O)O)[C@H](NC(=O)Cc4ccccc4)[C@H]3OS(=O)(=O)O)[C@H]2OS(=O)(=O)O)[C@H](OS(=O)(=O)O)[C@@H](OS(=O)(=O)O)C1OS(=O)(=O)O` (stereo not given in full): the red/green cell ratio (normalised) was 1.14 (inactive). This compound also returned a normalised cell number under setting [1] of 0.9. The compound further returned a normalised cell number under setting [2] of 1.03.

As for `CC(CC(=O)N1C(=O)OC[C@H]1c1ccccc1)N1CCOC1=S` (stereo not given in full), the red/green cell ratio (normalised) is 0.87 (inactive). Also, the normalised cell number under setting [1] is 1.09. Under setting [2], this compound gave a normalised cell number of 0.95.

`C=C1C/C=C(\C)CC[C@@H]2[C@@H]1CC2(C)C`: the red/green cell ratio (normalised) was 1.09 (inactive). The same compound yielded a normalised cell number under setting [1] of 0.98. This compound displayed a normalised cell number under setting [2] of 1.07.

In the case of `O=C1CC(c2ccc(O)cc2)Oc2ccccc21` (stereo not given), the red/green cell ratio (normalised) was 1.07 (inactive). Under setting [1], this compound came in with a normalised cell number of 1.01. Moreover, under setting [2], the normalised cell number came to 1.08.

With `COC1O[C@@H]2O[C@]3(C)CC[C@H]4[C@H](C)CC[C@@H]([C@H]1C)[C@@]24OO3` (stereo not given in full), the red/green cell ratio (normalised) is 0.81 (inactive). Under setting [1], this compound gave a normalised cell number of 0.82. This compound came in with a normalised cell number under setting [2] of 0.67.

Regarding `C=C1[C@@H](C)C2[C@H](Cc3c[nH]c4ccccc34)NC(=O)[C@]23C(=O)/C=C/C(=O)[C@H](OC(C)=O)/C(C)=C/[C@@H](C)C/C=C/[C@H]3[C@@H]1O` (stereo not given in full), the red/green cell ratio (normalised) was 1.13 (inactive). The normalised cell number under setting [1] amounted to 0.94. The compound further came in with a normalised cell number under setting [2] of 1.06.
